Test results: PubChem BioAssay AID652154 (Broad Institute, 2013)
About 4,200 (1.2%) of roughly 360,000 compounds were called active.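 Rule for the calls: active = mean replicate inhibition at least 60% with every replicate also reaching 60%; inconclusive = only one of the two criteria is met; inactive = mean below 60% and not all replicates reaching 60%.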 The list comes from a sample in which actives are over-represented; it also holds similar structures and randomly drawn compounds.

Test: inhibitors of PAX8-driven TPO luciferase reporter, primary screen, RMG-I cells, single concentration (AID 652154);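 note: luciferase light reporting Pax8 driven TPO promoter activity; plate controls were median of neutral control wells for no effect and mitoxantrone controls for full effect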
Conditions: SteadyGlo, 24 h, at 12.6 µM, stronger effect = higher value

inhibition, active:
CCCCCCCCn1c2c(c(=N)c3c1CCC3)CCCC2 96.6%
C[C@H](CO)N1C[C@H](C)[C@@H](CN(C)Cc2ccc(Oc3ccccc3)cc2)Oc2ccc(NS(=O)(=O)c3ccc(F)cc3)cc2CC1=O 78.6%
COc1cccc(/C=N/Nc2ncc(C(F)(F)F)cc2Cl)c1O 63.6%
C[C@H]1CN([C@@H](C)CO)S(=O)(=O)c2ccc(C#Cc3ccncc3)cc2O[C@@H]1CN(C)C(=O)Nc1ccc2c(c1)OCO2 101%
C[C@@H]1CN([C@@H](C)CO)S(=O)(=O)c2ccc(/C=C/c3ccccc3)cc2O[C@H]1CN(C)Cc1cccnc1 68.6%
C[C@@H]1CCCCO[C@H](CN(C)Cc2ccc(C(F)(F)F)cc2)[C@H](C)CN([C@H](C)CO)C(=O)c2cc(NC(=O)Nc3ccc(F)cc3)ccc2O1 92.5%
CCOC(=O)c1c(C)[nH]c2c1-c1ccccc1C(=O)C2=O 107%
CSc1ccc(-c2c(C#N)c(N)nc3c2c(C)nn3-c2ccccc2)cc1 66.4%

inhibition, inactive:
COCC(=O)N(C[C@H]1N[C@H](CO)[C@H]1c1ccc(C2=CCCCC2)cc1)C(C)C 2.09%
C[C@@H]1ON(C)[C@H]2C[C@H]3c4cc(N5CCOCC5)ccc4CCN3C[C@@H]12 -4.88%
CN1C(=O)c2cc(NC(=O)c3ccc(F)cc3)ccc2OC[C@H]2O[C@H](CC(=O)N3CCOCC3)CC[C@@H]21 -0.681%
COc1ccccc1NC(=O)N1C[C@H]2[C@@H](c3ccccc31)[C@@H](CO)N2C(=O)C1CCCC1 14.9%
C[C@@H]1CN([C@H](C)CO)S(=O)(=O)c2ccc(C3=CCCC3)cc2O[C@H]1CN(C)C(=O)Nc1ccc2c(c1)OCO2 8.58%
CCOC(=O)C1CCN(S(=O)(=O)c2ccc3c(c2)N(C(C)=O)CCO3)CC1 8.01%
COc1cc(OC)cc(C(=O)N[C@H](C(=O)OCC(=O)NC(C)c2ccccc2)C(C)C)c1 (some centres not stated) -10.5%
COc1ccc(/C=C2/CCCc3ccccc3C2=O)cc1 -38.8%
C[C@H]1CN([C@@H](C)CO)C(=O)c2ccccc2-c2ccccc2CO[C@H]1CN(C)S(=O)(=O)c1ccccc1C#N -18.2%
COc1cc(OC)cc(C(=O)N[C@H](C(=O)NNC(=O)c2ccc(Br)cc2)C(C)C)c1 18.6%
Cc1ccc(S(=O)(=O)Nc2ccc3c(c2)C(=O)N([C@H](C)CO)C[C@@H](C)[C@H](CN(C)C(=O)Nc2ccc(C(F)(F)F)cc2)OCCCC[C@H](C)O3)cc1 54.1%
CNC[C@H]1Oc2ccc(NC(=O)Nc3ccc4c(c3)OCO4)cc2CC(=O)N([C@H](C)CO)C[C@H]1C 2.09%
COc1ccccc1NC(=O)N1CC(=O)N2[C@@H](CO)[C@H](c3ccc(C#CC4CC4)cc3)[C@@H]2C1 -15.3%
CNC(=O)C1CCN(S(=O)(=O)c2c(C)noc2/C=C/c2cccc(C)c2)CC1 -0.657%
COc1ccc(C#Cc2ccc([C@@H]3[C@H](CO)N4C(=O)CN(C(C)=O)C[C@@H]34)cc2)cc1 -10.2%
CCCNC(=O)N1CC2(C1)[C@H](c1ccccc1)[C@@H](CO)N2Cc1cccc(Cl)c1 8.51%
C[C@H]1CCCCO[C@@H](CN(C)Cc2ccc3c(c2)OCO3)[C@@H](C)CN([C@@H](C)CO)C(=O)c2cc(NC(=O)c3ccccc3)ccc2O1 10.2%
COc1ccc(CN(C)C[C@@H]2OCCCC[C@@H](C)Oc3ccc(NC(=O)Nc4ccc(C(F)(F)F)cc4)cc3C(=O)N([C@H](C)CO)C[C@H]2C)cc1 -16.7%
CCCCC(O)(CCCC)C(=O)NN(C(=O)CCl)c1ccccc1 -1.33%
O=C(CN1CCOCC1)NCC[C@@H]1CC[C@@H](NC(=O)Nc2ccccc2)[C@H](CO)O1 -2.03%
O=C(NNC(=S)NC(=O)c1cn(-c2ccccc2)nc1-c1ccccc1)c1ccncc1 -7.23%
CC=Cc1ccc2n(c1=O)C[C@@H]1[C@@H](CO)[C@H](C(=O)NCC(F)(F)F)N(CCc3ccccc3)[C@H]21 (mixture of isomers) 5.7%
O=C(C[C@@H]1C[C@@H]2c3cc(NC(=O)C4CCOCC4)ccc3O[C@@H]2[C@@H](CO)O1)NC1CCCCC1 8.24%
Cn1cnc(CCNC(=O)[C@H]2[C@H](CO)[C@H]3Cn4c(cccc4=O)[C@H]3N2C(=O)Nc2ccccc2)c1 -6.72%
O=C(NCCN1CCOCC1)c1ccc2c(c1)N(Cc1cccc(Cl)c1)C(=O)c1ccccc1S2(=O)=O -1.71%
O=S(=O)(c1ccccc1)N1C[C@@H]2[C@H](c3ccccc31)[C@H](CO)N2Cc1ccccn1 19.7%
C[C@@H]1CN([C@H](C)CO)C(=O)c2cc(NS(=O)(=O)c3cccs3)ccc2O[C@@H](C)CCCCO[C@@H]1CN(C)S(=O)(=O)c1ccc(Cl)cc1 32.3%
O=C(Nc1cc(F)ccc1F)N[C@H]1CC[C@@H](CCn2cc(C3CCCC3)nn2)O[C@@H]1CO 5.81%
COc1ccc(Cl)cc1C(=O)NNC(=O)c1nc2nc(C)cc(C)n2n1 -17.5%
O=C(NCc1ccccc1Cl)[C@H]1[C@H](CO)[C@H]2Cn3c(cccc3=O)[C@H]2N1C(=O)C1CCC1 -12.8%
C[C@@H]1CCCCO[C@H](CN(C)S(=O)(=O)c2ccc(F)cc2)[C@H](C)CN([C@@H](C)CO)C(=O)c2cc(NS(=O)(=O)c3ccccc3)ccc2O1 3.05%
CC(=O)NC[C@H]1[C@H](c2ccc(C3=CCCCC3)cc2)[C@@H](CO)N1C(=O)NC(C)C -0.865%
COc1ccc(CN(C)C[C@@H]2OCCCC[C@@H](C)Oc3ccc(NS(=O)(=O)c4ccc(F)cc4)cc3C(=O)N([C@@H](C)CO)C[C@H]2C)cc1 -7.37%
O=C(c1ccccc1)N1CCN(c2cc(-c3ccccc3)nc3cc(-c4cccc(Cl)c4)nn23)CC1 40.2%
